Experimental data as given in PubChem BioAssay AID1117319 (Southern Research Institute, 2015).
“And” between values parts separate entries of the source, which are not always exact repeats. Equal values may be shown once. Out of some 260,000 compounds screened, about 1,500 (0.58%) were called active. Not shown: some 5% with an inconclusive outcome.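 The calls were made as follows: active = inhibition above a set limit at one or more doses, reproduced on every date tested; inconclusive = results disagree between test dates, or hit never tested in dose response; inactive = the rest.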 The list is a sample of the results. Potency and affinity values are given separately.

These molecules were tested against Virion infectivity factor (Human immunodeficiency virus type 1 group M subtype B (isolate BH10)) + Virion infectivity factor (Human immunodeficiency virus type 1 group M subtype B (isolate BRU/LAI)) + Virion infectivity factor (Human immunodeficiency virus type 1 group M subtype B (isolate PCV12)) + Virion infectivity factor (Human immunodeficiency virus type 1 group M subtype B (isolate HXB2)) + DNA dC->dU-editing enzyme APOBEC-3G (Homo sapiens) (UniProt P69720+P69721+P69722+P69723+Q9HC16) (assay: HIV-1 Vif–A3G interaction blockers – biochemical, TR-FRET, GST-Vif 1-94, biotin-A3G peptide, dose response retest, primary screen (AID 1117319;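 also: Vif residues 1-94 fused to GST binding biotinylated APOBEC3G peptide 110-148; 0% = full assay without inhibitor and 100% = GST in place of GST-Vif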)). Settings: TR-FRET GST-Vif / biotin-A3G peptide binding; active compounds read high.

inhibition, inactive:
Cc1ccc(NC(=O)N2CCC(C(=O)Nc3ccc(C)cc3C)CC2)cc1 -2.75%
COC(=O)C1CCN(S(=O)(=O)c2c[nH]c(=O)[nH]c2=O)CC1 -3.67%
CC(C)CN(CC(C)C)S(=O)(=O)N1CCC(C(=O)N2CCc3ccccc3C2)CC1 10.1%
O=C(CSc1ccc2nnc(-c3ccccn3)n2n1)N1CCOCC1 5.93%
CCOC(=O)C=Nc1c(N)n(C)c(=O)n(C)c1=O -1.01%
CCCCSc1c(C)c2cc3c(cc2[nH]c1=O)OCO3 -11.4%
COc1cc(C(=O)NC(=S)NCc2ccco2)cc(OC)c1OC 5.31%
COc1cc(C(=O)NCc2ccco2)cc(OC)c1OC -2.63%
N#CC1=C(N)OC2=C(CC/C2=C\c2ccccc2)C1c1ccccc1 (stereo not given) 22.4%
Cc1ccc(/C=C2\CCC3=C2OC(N)=C(C#N)C3c2ccc(C)cc2)cc1 (stereo not given) 20.9%
CCOC(=O)N1CCN(C(=O)CN(Cc2ccccc2)S(=O)(=O)c2ccc(OC)c(Cl)c2)CC1 -0.5%
O=C(OCc1nc2scc(-c3ccccc3)c2c(=O)[nH]1)c1cc([N+](=O)[O-])ccc1Cl 1.37%
CCN(CC)CCNC(=O)Cn1nc(Cc2cccnc2)c2ccccc2c1=O -0.43%
O=C(Nc1cccc2c1CCCC2)C1CCCN(S(=O)(=O)c2cccc3nonc23)C1 (stereo not given) 22.9% and -4.27%
N#CC1=C(Nc2ccccc2)SC=C(c2ccc(F)cc2)N=C1N1CCOCC1 -6.08%
N#CC1=C(Nc2ccccc2)SC=C(c2ccccc2)N=C1N1CCOCC1 23.5%
COc1ccc(CCNC(=O)CC(Cc2ccc(C)cc2)C(=O)O)cc1OC (stereo not given) -5.29%
CCc1ccc(C(=O)COC(=O)c2cnc(C)cn2)cc1 2.17%
CCCN1C(=O)/C(=C/c2ccc(C)o2)SC1=Nc1ccc(OC)cc1 23.9%
COc1ccc(N=C2S/C(=C\c3ccc(C)s3)C(=O)N2CC(C)C)cc1 -0.05%
Cc1cccc(Cc2ccc(Cl)nn2)c1 3.42%
COc1cc(CCCN2C(=O)C(=O)NC[C@@H]2c2ccccc2)cc(OC)c1OC -0.8%
COc1cccc(CN2CCN(Cc3cccc4nonc34)CC2CCO)c1 (stereo not given) -3.03%
Cc1ccccc1CN1C[C@@H]2C[C@@H](c3cn[nH]c3-c3ccc(F)cc3)N3CCC[C@@]23C1=O 6.1%
CN1CCN(c2nc3ccccc3nc2NS(=O)(=O)c2ccc(Br)cc2)CC1 4.67%
O=S(=O)(Nc1nc2ccccc2nc1N1CCN(c2ccccc2)CC1)c1ccc(F)cc1 10.6%
CC(C)CNC(=O)COCc1cc(-c2ccc3c(c2)OCO3)on1 5.26%
COc1ccc(Cl)cc1C(=O)OCC(=O)NC(=O)c1cccn1C -9.04%
COc1ccc(S(=O)(=O)N2CCCC2CNC(=O)C(=O)NCc2ccccc2)cc1 (stereo not given) -0.59%
CCC(=O)NCC(c1ccco1)N1CCN(c2ccc(OC)cc2)CC1 (stereo not given) 2.46%
CCc1ccc(C(=O)Nc2cc(C)ccc2F)s1 -4.32%
c1ccc2c3c([nH]c2c1)CCNC3 -5.47%
O=C1NCCc2c1[nH]c1ccccc21 18.5%
COc1cc2[nH]c(=O)n(CCCCCC(=O)N3CCN(c4ccccn4)CC3)c(=O)c2cc1OC -2.43% and 26.2%
CCC(=O)N1CC2(CC(c3cccc(NC(=O)CC(c4ccccc4)c4ccccc4)c3)=NO2)C[C@H]1C(N)=O (stereo not given in full) 4.04%
O=C(CSc1nc2ccccc2c(=O)n1-c1ccccc1)NCc1ccc2c(c1)OCO2 -2.26%
COc1ccccc1-n1c(SCC(=O)c2ccc(O)cc2O)nc2cc([N+](=O)[O-])ccc21 11.3%
Cc1cccc(-n2c(SCC(=O)NCc3ccc4c(c3)OCO4)nc3ccccc3c2=O)c1 19.8%
CC(Sc1nc2cc([N+](=O)[O-])ccc2n1-c1ccc(F)cc1)C(=O)NCc1ccc2c(c1)OCO2 (stereo not given) -9.4%
O=C(CN1CCN(c2ccccc2)CC1)c1c[nH]c2ccccc12 -7.04%
COc1cccc(/C=C2\Oc3cc(OC(=O)N4CCOCC4)ccc3C2=O)c1 0.99%
O=C(CN(CCO)Cc1ccccc1)N1CCN(S(=O)(=O)c2ccccc2)CC1 0.45%
C/C=C/c1ccc(OCCCn2cncn2)c(OC)c1 -2.59%
COc1ccc(C2C(C#N)=C(N)Oc3c2ccc2cccnc32)cc1OC (stereo not given) 18.2%
COC(=O)C1=C(C)NC(C)=C(C(=O)OC)C1c1cc2cc(C)ccc2[nH]c1=O -2.33%
Cc1ccc(C(=O)Nc2ccc3[nH]c(=O)[nH]c3c2)c(C)c1 -1.2%
C=CCn1c(SCc2nc3ccccc3[nH]2)nnc1-c1cccc(OC)c1 7.4%
Cc1nc2ccc(S(=O)(=O)NCC(=O)NCCN3CCCCCC3)cc2s1 -0.42%
Cc1nc(N2CCOCC2)c2c3c(sc2n1)CCC3 -7.05%
CSc1nc(N2CCOCC2)c2c3c(sc2n1)CCCC3 2.91%
C=CCN(C(=O)c1csnn1)C(C(=O)NC(C)(C)C)c1ccncc1 (stereo not given) 8.31%
O=C(c1ccc(CNS(=O)(=O)c2ccccc2)cc1)N1CCN(c2ccccn2)CC1 5.22%
Oc1ccc2ccccc2c1N=Nc1ccc(F)cc1 7.15% and 5.32%
Oc1[nH]c2ccccc2c1N=Nc1ccc(F)cc1 -2.74%
CCOC(=O)CC(NC(=O)c1cccs1)c1ccc(C)cc1 (stereo not given) -0.96%
CCCCOc1ccccc1C1NC(=O)CCC1[N+](=O)[O-] (stereo not given) -4.07%
O=C(CNC(=O)c1cccs1)N/N=C/c1ccco1 10.8%
O=C(N/N=C/C=C\c1ccco1)c1cccs1 2.49%
O=C(Cc1cccs1)N/N=C/C=C/c1ccccc1 4.16%
COc1ccccc1/C=C/C=N/NC(=O)Cc1cccs1 -10.6%
